{"source": "the supplement of paper PMC9925115", "note": "Where a name gives a salt, the structure may show the parent alone. ± gives the uncertainty stated by the source.", "data": [{"tested_on": "FLX1", "experiment": "cell viability z-score within plate (CellTiter-Glo), mean of 3 biological replicates; higher = higher viability relative to plate (less growth inhibition)", "settings": "2 µM; time (hr): 120", "procedure": "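FLX1 fibrolamellar carcinoma cells (DNAJB1-PRKACA fusion), 600 cells/well in 384-well plates, treated with a Selleck kinase inhibitor library (L1200) at 2 uM for 5 days (120 hr); viability by CellTiter-Glo. A z-score was computed within each plate and averaged over three biological replicates.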", "values": [{"smiles": "O=C(Nc1cccc(Cl)c1)Nc1ncc(CCNc2ncnc3ccsc23)s1", "note": "[SNS-314 Mesylate]", "cell viability z-score within plate": "-2.37 ± 0.38"}, {"smiles": "CNC(=O)c1cccc(-c2ccc3c(N4CCOC[C@@H]4C)nc(N4CCOC[C@@H]4C)nc3n2)c1", "note": "[Vistusertib (AZD2014)]", "cell viability z-score within plate": "-0.936 ± 1.4"}, {"smiles": "O=C(Nc1c[nH]nc1-c1nc2ccc(CN3CCOCC3)cc2[nH]1)NC1CC1", "cell viability z-score within plate": "0.178 ± 0.39"}, {"smiles": "Cc1cc(C)c(/C=C2\\C(=O)Nc3ccccc32)[nH]1", "note": "[Semaxanib (SU5416)]", "cell viability z-score within plate": "-1.17 ± 0.77"}, {"smiles": "C=CC(=O)Nc1cccc(Oc2nc(Nc3ccc(N4CCN(C)CC4)cc3OC)ncc2Cl)c1", "cell viability z-score within plate": "0.221 ± 0.37"}, {"smiles": "COc1cc(N2CCC(N)CC2)ccc1Nc1ncc(Cl)c(-c2c[nH]c3ccccc23)n1", "cell viability z-score within plate": "-0.695 ± 0.23"}, {"smiles": "O=C(NC[C@H](O)CO)c1ccncc1Nc1ccc(I)cc1F", "cell viability z-score within plate": "-0.968 ± 0.82"}, {"smiles": "CCc1cncnc1N1CCN(Cc2nc3ccc(C(F)(F)F)cc3[nH]2)CC1", "cell viability z-score within plate": "0.164 ± 0.73"}, {"smiles": "CNCc1ccc(-c2cc(-c3nc(-c4ccc(S(=O)(=O)C(C)C)cc4)cnc3N)on2)cc1", "cell viability z-score within plate": "0.59 ± 0.39"}, {"smiles": "CN1CCN(CCOc2cc(OC3CCOCC3)c3c(Nc4c(Cl)ccc5c4OCO5)ncnc3c2)CC1", "note": "[Saracatinib (AZD0530)]", "cell viability z-score within plate": "0.194 ± 0.28"}, {"smiles": "CCn1c(-c2nonc2N)nc2c(C#CC(C)(C)O)ncc(OC[C@H]3CCCNC3)c21", "cell viability z-score within plate": "-1.24 ± 0.86"}, {"smiles": "CCC(=O)Nc1cccc(Oc2nc(Nc3ccc(N4CCN(C)CC4)cc3OC)ncc2Cl)c1", "cell viability z-score within plate": "0.708 ± 0.11"}, {"smiles": "Cc1cc(O)c2c(c1)C(=O)c1cccc(O)c1C2=O", "note": "[Chrysophanic Acid]", "cell viability z-score within plate": "0.539 ± 0.3"}, {"smiles": "N#CCNC(=O)c1ccc(-c2ccnc(Nc3ccc(N4CCOCC4)cc3)n2)cc1", "note": "[Momelotinib (CYT387)]", "cell viability z-score within plate": "-1.97 ± 1"}, {"smiles": "COC(=O)c1ccc2c(c1)NC(=O)/C2=C(\\Nc1ccc(N(C)C(=O)CN2CCN(C)CC2)cc1)c1ccccc1", "note": "[Nintedanib (BIBF 1120)]", "cell viability z-score within plate": "0.242 ± 0.43"}, {"smiles": "Cc1ccc(F)c(NC(=O)Nc2ccc(-c3cccc4[nH]nc(N)c34)cc2)c1", "note": "[Linifanib (ABT-869)]", "cell viability z-score within plate": "0.077 ± 0.57"}, {"smiles": "COCCOc1ccc2c(c1)ncn2-c1ccc2cccc(N3CCC(N)CC3)c2n1", "cell viability z-score within plate": "0.546 ± 0.4"}, {"smiles": "COc1ccc(-c2ccc3c(N4CCOC[C@@H]4C)nc(N4CCOC[C@@H]4C)nc3n2)cc1CO", "cell viability z-score within plate": "0.926 ± 0.45"}, {"smiles": "COc1cc(Nc2ncc3c(n2)-c2ccc(Cl)cc2C(c2c(F)cccc2OC)=NC3)ccc1C(=O)O", "note": "[Alisertib (MLN8237)]", "cell viability z-score within plate": "0.451 ± 0.63"}, {"smiles": "Cc1cc(Nc2cc(N3CCN(C)CC3)nc(/C=C/c3ccccc3)n2)n[nH]1", "cell viability z-score within plate": "0.628 ± 0.19"}, {"smiles": "O=C(c1ccc(Nc2nccc(-c3cc4ccccc4s3)n2)cc1)N1CCC(N2CCCC2)CC1", "note": "[IKK-16 (IKK Inhibitor VII)]", "cell viability z-score within plate": "0.237 ± 0.33"}, {"smiles": "Cn1cnc2c(F)c(Nc3ccc(Br)cc3F)c(C(=O)NOCCO)cc21", "cell viability z-score within plate": "-0.254 ± 0.15"}, {"smiles": "Oc1cccc(-c2nc(N3CCOCC3)c3oc4ncccc4c3n2)c1", "cell viability z-score within plate": "-0.163 ± 0.28"}, {"smiles": "CS(=O)(=O)CCNCc1ccc(-c2ccc3ncnc(Nc4ccc(OCc5cccc(F)c5)c(Cl)c4)c3c2)o1", "note": "[Lapatinib]", "cell viability z-score within plate": "0.823 ± 0.37"}, {"smiles": "Cn1cc(/C=C2\\C(=O)Nc3cccnc32)c2ccccc21", "cell viability z-score within plate": "0.84 ± 0.29"}, {"smiles": "COc1cccc(-c2cc(=O)c3ccccc3o2)c1N", "cell viability z-score within plate": "0.538 ± 0.2"}, {"smiles": "COc1ccc(CNC(=O)Nc2ncc([N+](=O)[O-])s2)cc1", "cell viability z-score within plate": "0.771 ± 0.6"}, {"smiles": "COc1ccc(-c2ccc3ncc4c(c3c2)n(-c2ccc(N3CCNCC3)c(C(F)(F)F)c2)c(=O)n4C)cn1", "cell viability z-score within plate": "0.514 ± 0.38"}, {"smiles": "Cc1cn(-c2cc(NC(=O)c3ccc(C)c(Nc4nccc(-c5cccnc5)n4)c3)cc(C(F)(F)F)c2)cn1", "note": "[Nilotinib (AMN-107)]", "cell viability z-score within plate": "0.322 ± 0.59"}, {"smiles": "Cc1[nH]c(/C=C2\\C(=O)Nc3ccc(S(=O)(=O)N(C)c4cccc(Cl)c4)cc32)c(C)c1C(=O)N1CCN(C)CC1", "cell viability z-score within plate": "-0.214 ± 0.72"}, {"smiles": "COc1cc2ncnc(Nc3cccc(Cl)c3)c2cc1OC", "note": "[AG-1478 (Tyrphostin AG-1478)]", "cell viability z-score within plate": "-0.29 ± 0.52"}, {"smiles": "CCCNC(=O)Nc1ccc(Oc2ncnc3cc(OC)c(OC)cc23)cc1Cl", "cell viability z-score within plate": "0.704 ± 0.077"}, {"smiles": "Cn1cnc2c(F)c(Nc3ccc(Br)cc3Cl)c(C(=O)NOCCO)cc21", "note": "[Selumetinib (AZD6244)]", "cell viability z-score within plate": "-0.403 ± 0.49"}, {"smiles": "Cc1cc(C(=O)NOCCO)c(Nc2ccc(I)cc2F)n(C)c1=O", "cell viability z-score within plate": "0.132 ± 0.35"}, {"smiles": "COc1cc2nccc(Oc3ccc(NC(=O)Nc4cc(C)on4)c(Cl)c3)c2cc1OC", "note": "[Tivozanib (AV-951)]", "cell viability z-score within plate": "-0.573 ± 0.16"}, {"smiles": "O=C1c2ccc(Nc3ccc(F)cc3F)cc2CCc2ccc(OC[C@H](O)CO)cc21", "note": "[Skepinone-L]", "cell viability z-score within plate": "-1.21 ± 0.79"}, {"smiles": "Nc1nc(N)c2nc(-c3cccc(O)c3)c(-c3cccc(O)c3)nc2n1", "cell viability z-score within plate": "0.649 ± 0.23"}, {"smiles": "N#Cc1c(O)c2c(-c3ccc(-c4ccccc4O)cc3)csc2[nH]c1=O", "cell viability z-score within plate": "0.457 ± 0.29"}, {"smiles": "O=C1NC(=O)C(=Cc2ccc(-c3ccc(F)cc3)o2)S1", "note": "(stereo in doubt)", "cell viability z-score within plate": "0.244 ± 0.32"}, {"smiles": "CCN1/C(=C/C(C)=O)Sc2ccc(OC)cc21", "cell viability z-score within plate": "-1.85 ± 0.92"}]}]}
